From the supplement of paper PMC7695840
Structures can show the parent of a compound that is named as a salt.

Tests used:
[1] = tested on: Staphylococcus aureus MW2 delta-mecA (mecA-); assay: normalized GFP fluorescence (growth of mecA- strain) (fraction of control range); higher = more growth of mecA- strain; conditions: compound concentration: 150 uM; cefoxitin: subinhibitory; fluorescent label: GFP
Procedure, shortened: (§1)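 Pre-induced S. aureus MW2 mecA+ (DsRed) and ΔmecA (GFP) cells were mixed 1:1 in LB with a daily-set subinhibitory cefoxitin dose. They were dispensed at 5 µL/well onto 150 μM compound (1.5% DMSO) in 1536-well plates, single replicate. Growth was 20 h at 37 °C, 90% humidity, unshaken, and DsRed (540/590) and GFP (485/520) were then read. Each channel was scaled per plate between the medians of the single-strain controls. Plates with high No Treatment ratios and rows with DsRed/GFP >10 were excluded.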

[2] = tested on: Staphylococcus aureus MW2 (mecA+); assay: normalized DsRed fluorescence (growth of mecA+ strain) (fraction of control range); higher = more growth of mecA+ strain; conditions: compound concentration: 150 uM; cefoxitin: subinhibitory; fluorescent label: DsRed
Procedure, shortened: as §1

Compound	normalized GFP fluorescence [1]	normalized DsRed fluorescence [2]
Cc1ccnc(NS(=O)(=O)c2ccc(N)cc2)n1	0.459	0.528
Cc1[nH]c(=O)c(C#N)cc1-c1ccncc1	0.476	0.797
NC(=O)c1ncn([C@@H]2O[C@H](CO)[C@@H](O)[C@H]2O)n1	0.38	0.58
CCCCCCOC(=O)NC(=N)c1ccc(NCc2nc3cc(C(=O)N(CCC(=O)OCC)c4ccccn4)ccc3n2C)cc1 [BIBR-1048 (Dabigatran)]	0.0654	0.815
CCCc1cc(C(N)=S)ccn1 [Protionamide (Prothionamide)]	0.749	0.698
CNC[C@@H](O)c1ccc(O)c(O)c1 [L-Adrenaline (Epinephrine)]	0.385	0.715
COC(=O)Nc1nc2cc(Sc3ccccc3)ccc2[nH]1	0.378	0.601
CN1CCC[C@@H]1CCO[C@](C)(c1ccccc1)c1ccc(Cl)cc1 [Clemastine Fumarate]	0.00687	0.338
O=C(O)CCNC(=O)c1ccc(/N=N/c2ccc(O)c(C(=O)O)c2)cc1	0.565	0.891
CCC(=O)O[C@H](CC(=O)O)C[N+](C)(C)C	0.307	1.23
O=C(CCCN1CCC(O)(c2ccc(Br)cc2)CC1)c1ccc(F)cc1	0.243	1.21
CC(=O)c1ccc2c(c1)N(CCCN(C)C)c1ccccc1S2	0.165	1.27
COC(=O)C1=C(C)NC(C)=C(C(=O)OCCN(C)Cc2ccccc2)C1c1cccc([N+](=O)[O-])c1 (configuration not stated)	-0.00636	1.02
COC(=O)Nc1nc2cc(C(=O)c3ccccc3)ccc2[nH]1	0.145	1.25
CC(C)C[C@H](NC(=O)[C@H](CCc1ccccc1)NC(=O)CN1CCOCC1)C(=O)N[C@@H](Cc1ccccc1)C(=O)N[C@@H](CC(C)C)C(=O)[C@@]1(C)CO1 [Carfilzomib (PR-171)]	0.271	1.11
CCS(=O)(=O)CCn1c([N+](=O)[O-])cnc1C	0.603	1.08
CCN1CCC[C@H]1CNC(=O)c1cc(S(N)(=O)=O)ccc1OC [Levosulpiride (Levogastrol)]	0.447	0.695
Cc1ccc(Nc2nccc(N(C)c3ccc4c(C)n(C)nc4c3)n2)cc1S(N)(=O)=O [Pazopanib]	0.64	0.586
COCCCOc1ccnc(C[S+]([O-])c2nc3ccccc3[nH]2)c1C (configuration not stated)	0.186	0.865
Cc1ccccc1C(=O)Nc1ccc(C(=O)N2CCCC(O)c3cc(Cl)ccc32)c(C)c1 (configuration not stated)	0.188	0.541
CS(=O)(=O)CCNCc1ccc(-c2ccc3ncnc(Nc4ccc(OCc5cccc(F)c5)c(Cl)c4)c3c2)o1 [Lapatinib Ditosylate (Tykerb)]	-0.0239	1.52
CCCCCNC(=N)N/N=C/c1c[nH]c2ccc(OC)cc12	0.0155	0.587
CC[C@]1(O)C[C@H]2CN(CCc3c([nH]c4ccccc34)[C@@](C(=O)OC)(c3cc4c(cc3OC)N(C=O)[C@H]3[C@@](O)(C(=O)OC)[C@H](OC(C)=O)[C@]5(CC)C=CCN6CC[C@]43[C@@H]65)C2)C1	0.501	0.633
Clc1ccc(C(Cn2ccnc2)OCc2c(Cl)cccc2Cl)c(Cl)c1 (configuration not stated) [Isoconazole nitrate (Travogen)]	-0.00251	0.00958

Compound	normalized GFP fluorescence [1]	normalized DsRed fluorescence [2]
CCOC(=O)N1CCC(=C2c3ccc(Cl)cc3CCc3cccnc32)CC1	-0.02	0.807
CCOC(=O)[C@H](CCc1ccccc1)N[C@H]1CCCN2CCC[C@@H](C(=O)O)N2C1=O [Cilazapril monohydrate (Inhibace)]	0.646	0.59
N=C(N)NC(=N)NCCc1ccccc1	0.435	0.624
C[N+]1(C)[C@@H]2CC[C@H]1C[C@@H](OC(=O)C(O)c1ccccc1)C2 (some centres not stated)	0.29	0.71
C[C@H]1O[C@H](O[C@H]2[C@H](O)[C@@H](O)[C@@H](O[C@H]3[C@H](O)[C@@H](O)C(O)O[C@@H]3CO)O[C@@H]2CO)[C@H](O)[C@@H](O)[C@@H]1N[C@H]1C=C(CO)[C@@H](O)[C@H](O)[C@H]1O (some centres not stated)	0.505	0.683
C[N+](C)(C)CCOP(=O)(O)OP(=O)([O-])OC[C@H]1O[C@@H](n2ccc(N)nc2=O)[C@H](O)[C@@H]1O	0.342	0.78
NS(=O)(=O)c1cc2c(cc1C(F)(F)F)NC(Cc1ccccc1)NS2(=O)=O (configuration not stated)	0.428	0.653
CC(C)Cc1ccc([C@H](C)C(=O)O)cc1	0.21	0.388
CCCCCCCCCCC[C@@H](C[C@@H]1OC(=O)[C@H]1CCCCCC)OC(=O)[C@H](CC(C)C)NC=O	0.94	0.482
Nc1ncn([C@H]2C[C@H](O)[C@@H](CO)O2)c(=O)n1 [Decitabine]	0.242	0.802
O=C1c2ccccc2C(=O)C1c1ccccc1 [Phenindione (Rectadione)]	0.0982	0.634
Cc1nc(=O)c2cc(CN(C)c3ccc(C(=O)N[C@@H](CCC(=O)O)C(=O)O)s3)ccc2[nH]1 [Raltitrexed (Tomudex)]	0.657	0.532
CC(C)(C#N)c1cc(Cn2cncn2)cc(C(C)(C)C#N)c1	0.351	0.796
CS(=O)(=O)c1ccc([C@@H](O)[C@@H](CO)NC(=O)C(Cl)Cl)cc1	0.776	0.661
CN(C/C=C/C#CC(C)(C)C)Cc1cccc2ccccc12 [Terbinafine hydrochloride (Lamisil)]	0.111	0.483
CCN(CC)Cc1cc(Nc2ccnc3cc(Cl)ccc23)ccc1O	0.205	0.684
NNc1nncc2ccccc12	0.383	0.694
Clc1ccc(COC(Cn2ccnc2)c2ccc(Cl)cc2Cl)cc1 (configuration not stated) [Econazole nitrate (Spectazole)]	-0.00195	0.01
COCCCN1CCC(NC(=O)c2cc(Cl)c(N)c3c2OCC3)CC1 [Prucalopride]	0.256	0.927
CN(C)CCCN1c2ccccc2CCc2ccc(Cl)cc21	-0.0283	0.939
CC(=O)N(CC(O)CN(C(C)=O)c1c(I)c(C(=O)NCC(O)CO)c(I)c(C(=O)NCC(O)CO)c1I)c1c(I)c(C(=O)NCC(O)CO)c(I)c(C(=O)NCC(O)CO)c1I (configuration not stated)	0.268	0.83
CC(=O)CCCCn1c(=O)c2c(ncn2C)n(C)c1=O	0.276	0.952
Nc1nc(F)nc2c1ncn2[C@@H]1O[C@H](COP(=O)(O)O)[C@@H](O)[C@@H]1O	0.362	0.656
CNC(=C[N+](=O)[O-])NCCSCc1csc(CN(C)C)n1	0.575	0.785

Compound	normalized GFP fluorescence [1]	normalized DsRed fluorescence [2]
C1CNCCN1	0.806	0.885
CCC(=O)O[C@]1(C(=O)CCl)[C@@H](C)C[C@H]2[C@@H]3CCC4=CC(=O)C=C[C@]4(C)[C@@]3(F)[C@@H](O)C[C@@]21C [Clobetasol propionate]	-0.000558	1.15
CC1(C)S[C@@H]2[C@H](NC(=O)COc3ccccc3)C(=O)N2[C@H]1C(=O)O	0.0184	0.0783
Cc1cccc(Nc2ccccc2C(=O)O)c1C [Mefenamic Acid]	0.0909	0.169
COC(=O)[C@@H]1CC2=CC(=O)CC[C@]2(C)[C@@]23O[C@@H]2C[C@@]2(C)[C@@H](CC[C@@]24CCC(=O)O4)[C@H]13 [Eplerenone]	0.583	0.645
CN(C)CCCN1c2ccccc2Sc2ccc(Cl)cc21	-0.00289	1.26
CC[C@H]1OC(=O)[C@H](C)[C@@H](O[C@H]2C[C@@](C)(OC)[C@@H](O)[C@H](C)O2)[C@H](C)[C@@H](O[C@@H]2O[C@H](C)C[C@H](N(C)C)[C@H]2O)[C@](C)(OC)C[C@@H](C)C(=O)[C@H](C)[C@@H](O)[C@]1(C)O [Clarithromycin (Biaxin, Klacid)]	0.181	0.788
CC(C)NCC(O)c1ccc(O)c(O)c1 (configuration not stated) [Isoprenaline hydrochloride]	0.458	0.758
COCCOC(=O)C1=C(C)NC(C)=C(C(=O)OC(C)C)C1c1cccc([N+](=O)[O-])c1 (configuration not stated)	0.032	0.85
Cc1[nH]c2ccccc2c1CCNCc1ccc(/C=C/C(=O)NO)cc1 [Panobinostat]	0.228	1.43
CCN(CC)CCNC(=O)c1c(C)[nH]c(/C=C2\C(=O)Nc3ccc(F)cc32)c1C [Sunitinib Malate (Sutent)]	0.0077	1.42
Cc1cnc(NC(=O)C2=C(O)c3ccccc3S(=O)(=O)N2C)s1	0.204	0.469
CCCCC1C(=O)N(c2ccccc2)N(c2ccccc2)C1=O [Phenylbutazone (Butazolidin, Butatron)]	0.207	0.436
CN(C/C=C/c1ccccc1)Cc1cccc2ccccc12	0.0944	1.02
Cc1cccc(C)c1NC(=O)C1CCCCN1C (configuration not stated)	0.677	0.7
COc1c2occc2cc2ccc(=O)oc12	0.476	0.402
C=C1[C@H](CO)[C@@H](O)C[C@@H]1n1cnc2c(=O)[nH]c(N)nc21 [Entecavir hydrate]	0.319	0.447
CC(=O)[C@@]1(O)CC[C@H]2[C@@H]3CCC4=CC(=O)CCC4=C3[C@@H](c3ccc(N(C)C)cc3)C[C@@]21C [Ulipristal]	0.57	0.967
Cc1ccc(C(=O)Nc2ccc(S(=O)(=O)O)c3cc(S(=O)(=O)O)cc(S(=O)(=O)O)c23)cc1NC(=O)c1cccc(NC(=O)Nc2cccc(C(=O)Nc3cc(C(=O)Nc4ccc(S(=O)(=O)O)c5cc(S(=O)(=O)O)cc(S(=O)(=O)O)c45)ccc3C)c2)c1	0.319	0.63
Cc1cccc(C)c1OCC(C)N (configuration not stated)	0.344	1.02
CCN(Cc1ccncc1)C(=O)C(CO)c1ccccc1 (configuration not stated)	0.402	0.607
O=C1CN(/N=C/c2ccc([N+](=O)[O-])o2)C(=O)N1	0.0054	0.0533
COc1cc2c3cc1Oc1cc(ccc1O)C[C@@H]1c4c(cc(OC)c(O)c4Oc4ccc(cc4)C[C@@H]3N(C)CC2)CC[N+]1(C)C	0.357	0.607
